# Records with an inconclusive call do not appear. Entries that show only a call come without a potency. Active and inactive are the calls of the source. Calls follow the shape of the dose curve; as a rule, active = well fitted inhibition curve with a large enough effect; inconclusive = small, poorly fitted or top-dose-only effect; inactive = flat fitted curve, though single readings scatter.
# System: DFO2036
# Test: qHTS profiling for inhibitors of Plasmodium falciparum proliferation (AID 504749); also: nearly all actives have a fitted effect of over 60% in size
# Settings: P. falciparum in erythrocytes, SYBR Green DNA, 72 h; series mostly up to 28.7 µM
# Description: NIH National Institute of Allergy and Infectious Diseases [NIAID] NIH Chemical Genomics Center [NCGC] MLPCN Grant: None Assay Provider: Xinzhuan Su, NIAID NCGC Assay Overview: Plasmodium falciparum is a virulent malarial parasite that kills 1-2 million people worldwide each year. Transmitted by mosquitoes, the sporozoite form of the parasite enters the blood stream to infect hepatocytes, where they become merozoites that infect red blood cells (erythrocytes). Within erythrocytes, merozoites begin a […] cycle of growth and division, after which the parasite is released to infect new red blood cells. Gametocytes, which form within erythrocytes as well, circulate in the bloodstream and are ingested by the mosquito, thereby completing the life cycle. To profile malarial isolates for differential chemical responses and to identify inhibitors of malarial growth, an assay that measures P. falciparum growth and replication within erythrocytes was employed. This assay uses a DNA binding fluorescent dye (SYBR Green) to detect parasite DNA following cell lysis. Because mature erythrocytes lack DNA, only Plasmodium-derived DNA is detected.
# NCGC Assay Protocol Summary: The SYBR Green viability assay was adapted from a method described previously (Plouffe et al., 2008). For screening 3 ul culture medium was dispensed into 1536 well black clear bottom plates (Aurora Biotechnologies) using a Multidrop Combi (Thermo Fisher Scientific Inc.), 23 nL compounds in DMSO were added by a pin tool (Kalypsys), and 5 ul of erythrocytes infected with P. falciparum (0.3% parasitemia, 2.5% hematocrit final concentration) were added. The plates were incubated at 37 C in a humidified incubator in 5% CO2 for 72 h, and 2 ul lysis buffer (20 mM Tris HCl, 10 mM EDTA, 0.16% saponin, 1.6% triton X, 10X SYBR Green I supplied as 10,000X […] by Invitrogen) was added to each well. The plates were mixed for 25 sec with gentle shaking and incubated overnight at room temperature in the dark. The following morning, fluorescence intensity at 485(14) nm excitation and 535(25) nm emission wavelengths was measured on an EnVision (Perkin Elmer) plate reader. Plate reads were normalized relative to the control inhibitor (0.29 uM artemisinin) and vehicle (DMSO) wells present on each plate and then corrected by an algorithm using vehicle-only control plates at the beginning and end of the compound plate stack.
# Potency is read from the fitted curve at half-maximal effect.
row,Structure (SMILES),Potency
1,CC1OC(OC2C(O)CC(OC3C(O)CC(OC4CCC5(C)C(CCC6C5CCC5(C)C(C7=CC(=O)OC7)CCC65O)C4)OC3C)OC2C)CC(O)C1O (stereo not given),inactive
2,CC1(C)SC2C(NC(=O)C(C(=O)O)c3ccccc3)C(=O)N2C1C(=O)O (stereo not given),inactive
3,Nc1nc(/C(=C/CC(=O)O)C(=O)NC2C(=O)N3C(C(=O)O)=CCSC23)cs1 (stereo not given),inactive
4,O=C(O)c1ccc(N[C@@H]2OC[C@@H](O)[C@@H](O)[C@@H]2O)cc1,inactive
5,CCN(CC)CC(=O)Nc1c(C)cc(C)cc1C,inactive
6,Cc1cc2nc3c(=O)[nH]c(=O)nc-3n(CC(O)C(O)C(O)COP(=O)(O)O)c2cc1C (stereo not given),inactive
7,CC(O)C1CCC2C3CCC4CC(O)CCC4(C)C3CCC12C (stereo not given),inactive
8,COc1ccc2cc1Oc1cc3c(cc1OC)CC[N+](C)(C)C3Cc1ccc(cc1)Oc1c(OC)c(OC)cc3c1C(C2)[N+](C)(C)CC3 (stereo not given),inactive
9,C=C[C@@]1(C)C[C@H](OC(=O)CSC(C)(C)CNC(=O)[C@@H](N)C(C)C)[C@@]2(C)C(C)CC[C@@]3(CCC(=O)[C@@H]32)[C@H](C)[C@H]1O (stereo not given in full),631 nM (active)
10,CN[C@H](C)CCC=C(C)C,398 nM (active)
11,O=C1C(I)=CC(=C(c2cc(I)c(O)c(I)c2)c2ccccc2C(=O)O)C=C1I,inactive
12,CC1(C)CC1C(=O)N/C(=C/CCCCSCC(N)C(=O)O)C(=O)O (stereo not given),inactive
13,Nc1nc2[nH]cc(CCc3ccc(C(=O)NC(CCC(=O)O)C(=O)O)cc3)c2c(=O)[nH]1 (stereo not given),63.1 nM (active)
14,CC1OC(OCC2OC(Oc3c(-c4ccc(OCCO)c(OCCO)c4)oc4cc(OCCO)cc(O)c4c3=O)C(O)C(O)C2O)[C@@H](O)C(O)C1O (stereo not given in full),inactive
15,CN(C)CC[C@@](O)(c1ccccc1)c1ccccc1Cl,8910 nM (active)
16,COc1cccc2c1C(=O)c1c(O)c3c(c(O)c1C2=O)C[C@@](O)(C(=O)CO)C[C@@H]3OC1CC(N)C(O)C(C)O1 (stereo not given in full),2000 nM (active)
17,CCOC(=O)C(CCc1ccccc1)NC(C)C(=O)N1Cc2cc(OC)c(OC)cc2CC1C(=O)O (stereo not given),inactive
18,CC1=C(c2ccc(NN=C(C#N)C#N)cc2)NNC(=O)C1,inactive
19,CC1(C)C2CC[C@]1(C)[C@@H](O)C2,inactive
20,C[n+]1c2cc(N)ccc2cc2ccc(N)cc21,355 nM (active)

row,Structure (SMILES),Potency
1,CNC1=CN(O)C(c2ccccc2)=c2cc(Cl)ccc2=N1,3160 nM (active)
2,Cc1onc(-c2c(F)cccc2Cl)c1C(=O)NC1C(=O)N2C1SC(C)(C)C2C(=O)O (stereo not given),inactive
3,CNC1C(O)C(OC2C(NC(=O)C(O)CN)CC(N)C(OC3OC(CN)C(O)C(O)C3O)C2O)OCC1(C)O (stereo not given),inactive
4,O=[N+]([O-])O[C@H]1CO[C@H]2[C@@H]1OC[C@H]2O,inactive
5,CNC(=O)C(N)CSC(C)C1=C(C)c2cc3[n-]c(cc4nc(cc5[n-]c(cc1n2)c(C)c5CCC(=O)O)C(CCC(=O)O)=C4C)c(C)c3C(C)SCC(N)C(=O)NC.[Fe+2] (stereo not given),inactive
6,CCCC(=O)Nc1c(I)cc(I)c(C[C@H](CC)C(=O)O)c1I,inactive
7,C#C[C@@]1(O)CC[C@@H]2[C@H]3CCC4=C/C(=N\O)CC[C@H]4[C@@H]3CC[C@]21CC,inactive
8,C[C@]12CCC(=O)C=C1[C@@H]1C[C@H]1[C@H]1[C@@H]3[C@@H]4C[C@H]4[C@@]4(CCC(=O)O4)[C@@]3(C)CC[C@@H]12,inactive
9,CC1(C)O[C@@H]2C[C@H]3[C@@H]4CCC5=CC(=O)C=C[C@]5(C)[C@H]4C(O)C[C@]3(C)[C@]2(C(=O)CO)O1 (stereo not given in full),inactive
10,CC1CN(c2c(F)c(N)c3c(=O)c(C(=O)O)cn(C4CC4)c3c2F)CC(C)N1 (stereo not given),inactive
11,NC(C(=O)O)c1ccc(O)cc1 (stereo not given),inactive
12,CCCCC(=O)O[C@]1(C(=O)CO)CCC2C3CCC4=CC(=O)CCC4(C)C3C(O)CC21C (stereo not given in full),inactive
13,C=C1/C(=C\C=C2/CCC[C@]3(C)[C@@H]([C@H](C)/C=C/[C@@H](O)C4CC4)CC[C@@H]23)C[C@@H](O)C[C@@H]1O,inactive
14,CO/N=C(/C(=O)N[C@@H]1C(=O)N2C(C(=O)O)=C(CSc3nc(C)c(CC(=O)O)s3)CS[C@H]12)c1csc(N)n1,inactive
15,COc1cc2c(cc1O)CCN[C@@]21CS[C@H]2c3c(OC(C)=O)c(C)c4c(c3C(COC1=O)N1C2C2c3c(cc(C)c(OC)c3O)CC([C@@H]1O)N2C)OCO4 (stereo not given in full),0.9 nM (active)
16,CC1=C(C/C=C(\C)CCCC(C)CCCC(C)CCCC(C)C)C(=O)c2ccccc2C1=O (stereo not given),inactive
17,C[C@@H]1CCN(C(=O)[C@H](CCCNC(=N)N)NS(=O)(=O)c2cccc3c2NC[C@H](C)C3)[C@@H](C(=O)O)C1,inactive
18,C[C@@H]1CC2[C@@H]3C[C@H](F)C4=CC(=O)C(Cl)=C[C@]4(C)[C@@]3(F)[C@H](O)C[C@]2(C)[C@@]1(O)C(=O)CO (stereo not given in full),inactive
19,CN(C)CC/C=C1\c2ccccc2COc2ccc(CC(=O)O)cc21,inactive
20,Cc1cnc(NC(=O)C2C(=O)c3ccccc3S(=O)(=O)N2C)s1 (stereo not given),inactive
